PubChem BioAssay AID624330 (Southern Research Specialized Biocontainment Screening …, 2012)
In all, about 340,000 compounds went through this assay and about 2,100 (0.62%) were called active.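 Rule for the calls: active = first-screen hits whose inhibition reached a set limit at any dose in the follow-up dose series; inconclusive = inhibition above the set first-screen limit but never retested; inactive = the rest.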 Not all results are given here. Entries with a potency or affinity are not part of this list.

biological target: Rac GTPase-activating protein 1 (Homo sapiens) (UniProt Q9H0H5); assay: blockers of MgcRacGAP-driven Rac1 GTP hydrolysis – biochemical, ADP Hunter fluorescence, primary and confirmatory, confirmation (AID 624330); settings: MgcRacGAP-stimulated Rac1 GTP hydrolysis, at 30 µM, hits give high values, GST-tagged Rac1 F28L mutant substrate;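 note: fluorescence reports GDP produced by GAP-driven GTP hydrolysis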
Sequence (Q9H0H5 whole entry, looked up): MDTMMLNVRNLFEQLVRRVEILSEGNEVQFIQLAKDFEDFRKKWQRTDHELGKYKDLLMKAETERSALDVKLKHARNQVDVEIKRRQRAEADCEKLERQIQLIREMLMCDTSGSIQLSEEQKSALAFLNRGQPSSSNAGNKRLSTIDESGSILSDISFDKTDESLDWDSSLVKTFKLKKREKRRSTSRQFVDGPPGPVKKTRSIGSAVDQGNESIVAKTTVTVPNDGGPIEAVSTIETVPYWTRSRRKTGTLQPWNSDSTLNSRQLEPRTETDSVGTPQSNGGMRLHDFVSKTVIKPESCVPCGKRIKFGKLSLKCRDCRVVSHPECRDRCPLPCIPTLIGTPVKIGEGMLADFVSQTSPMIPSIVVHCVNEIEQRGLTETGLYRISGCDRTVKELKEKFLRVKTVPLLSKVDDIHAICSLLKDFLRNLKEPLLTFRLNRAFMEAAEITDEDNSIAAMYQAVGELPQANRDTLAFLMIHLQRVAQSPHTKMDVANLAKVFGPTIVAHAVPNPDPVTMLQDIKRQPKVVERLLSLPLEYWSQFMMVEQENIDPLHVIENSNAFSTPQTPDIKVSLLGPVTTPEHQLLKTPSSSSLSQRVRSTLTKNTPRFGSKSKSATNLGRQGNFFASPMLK

inhibition, inactive:
O=C(Nc1c2c(nc3ccccc13)CCCC2)c1ccccc1Cl 2.57%
CCCCCC(=O)Nc1c2c(nc3ccccc13)CCC2 8.1%
O=C(CCCCCl)Nc1c2c(nc3ccccc13)CCC2 0.44%
Cc1ccccc1C(=O)Nc1c2c(nc3ccccc13)CCCC2 10.8%
CCN1CCN(c2ccc(NC(=O)c3ccc(OC)c(S(=O)(=O)N4CCCC4)c3)cc2)CC1 4.33%
CC(C)N1CCN(Cc2coc3ccccc3c2=O)CC1CCO (stereo not drawn) 10.3%
O=C(CSc1nc(=O)n2ccccc2n1)NCCc1ccccc1 4.62%
NC(=O)CC(NC(=O)c1cccc(Br)c1)c1ccc(N2CCN(c3ccccn3)CC2)c([N+](=O)[O-])c1 (stereo not drawn) 5.09%
COc1ccccc1/C=C/C(=O)c1cc(Br)ccc1OC(=O)c1ccco1 8.54%
CC(C)CC(O)(CC(C)C)C(=O)NNc1ccccc1 11.2%
CCOC(=O)c1nc(Nc2ccccc2)c2ccccc2n1 -2.22%
CCOC(=O)c1nc(Nc2ccc(C)cc2)c2ccccc2n1 4.57%
CCN(CC(=O)Nc1ccccc1OC)C(=O)COc1ccc(C#N)cc1 2.59%
COc1ccc(CN(C)CC(=O)Nc2ccccc2C(F)(F)F)c(OC)c1 24.5%
COc1ccccc1CN(C)CC(=O)Nc1ccc(Cl)cc1C(F)(F)F 18.9%
COc1ccc(CCN=C(N)NS(=O)(=O)c2ccc(F)cc2)cc1OC 7.56%
CCC(=O)NC(=S)Nc1ccc(NC(=O)c2cccnc2)cc1 -1.6%
Cc1cc2ccccc2n2c(SCC(=O)NCc3cccs3)nnc12 -2.11%
C[C@H](CO)N1C[C@H](C)[C@@H](CN(C)S(=O)(=O)c2cccc(C#N)c2)OCc2cn(nn2)CCCC1=O 13.9%
NS(=O)(=O)c1ccc(-c2ccc(C=C3C(=O)c4ccccc4C3=O)o2)cc1 2.34%
NS(=O)(=O)c1ccc(-c2ccc(/C=C3\C(=O)Nc4cc(Cl)ccc43)o2)cc1 6.45%
CSc1ccccc1NC(=O)C1CCCN(S(C)(=O)=O)C1 (stereo not drawn) -1.03%
C=CCNC(=S)Nc1cccc(NC(=S)NCC=C)c1 6.56%
C=CCNC(=S)Nc1ccc(Cl)cc1 3.44%
CCCCn1c(CCNC(=O)c2cccs2)nc2ccccc21 -1.35%
COc1cccc(/C=N/NC(=O)c2ccc(N3CCCC3=O)cc2)c1 7.68%
COc1cccc(/C=N/NC(=O)c2cccc(N3CCCC3=O)c2)c1 4.11%
COc1ccc(O)c(/C=N/NC(=O)c2cccc(N3CCCC3=O)c2)c1 3.65%
COc1ccc(/C=N/NC(=O)c2ccc(N3CCCC3=O)cc2)cc1 7.42%
CCN(CCO)C(=O)CC1C(=O)NCCN1Cc1c(F)cccc1Cl (stereo not drawn) 9.19%
CN(Cc1cccc(F)c1)C(=O)CSc1nnc(C2CC2)n1C1CC1 7.8%
CCOc1cc(C(=O)NCC(C)CN(C)C)cc(OCC)c1OCC (stereo not drawn) 1.39%
Cc1ccc(NS(=O)(=O)c2ccc(C)c(NC(=O)c3ccc(S(=O)(=O)N4CCCCCC4)cc3)c2)c(C)c1 11.6%
COc1ccc(CN2CCN(CC(=O)Nc3ccccc3C(=O)NC3CC3)CC2)cc1F 6.52%
CCCN(CCO)Cc1ccc2ccccc2c1 3.4%
CN(C)C(=O)CCc1ccc2c3c([nH]c2c1)[C@]1(C)[C@@H](C(=O)N2CCCCC2)C[C@H](CC(=O)NCc2cccc(C(F)(F)F)c2)C(=O)N1CC3 4.55%
CCOC(=O)CSC1=NC(=O)/C(=C/c2ccc(Br)cc2)S1 19.4%
CCOC(=O)CSC1=NC(=O)/C(=C/c2ccc(OC)cc2)S1 16.1%
CCN1C[C@@H]2[C@@H]3C(=O)N(Cc4ccccc4)C(=O)[C@@H]3[C@](Cc3ccccc3)(C1=O)N2C(=O)c1ccc(Cl)cc1 6.26%
COc1ccc(C(=O)CC(=O)C(=O)Nc2ccc(OC)c(Cl)c2)cc1 5.32%
CN(C(=O)CCc1nc(-c2ccccc2F)no1)c1ccccc1 -0.78%
COc1ccc(C(=O)/C(=C\c2ccco2)N2C=CC=CC2=C(C#N)C#N)cc1 4.05%
N#CC(C#N)=C1C=CC=CN1/C(=C\c1ccco1)C(=O)c1ccc(-c2ccccc2)cc1 15.6%
N#CC(C#N)=C1C=CC=CN1/C(=C\c1ccccc1Cl)C(=O)c1ccccc1 17.8%
N#CC(C#N)=C1C=CC=CN1/C(=C\c1ccco1)C(=O)c1ccccc1 16.7%
CCCCN(C(=O)c1cc(CN2C(=O)c3ccccc3C2=O)ccc1OC)c1c(N)n(CC(C)C)c(=O)[nH]c1=O 3.78%
O=C(Nc1cccc(Cl)c1Cl)C1CCN(c2ncccn2)CC1 7.84%
CCOC(=O)C(Cc1ccccc1)C(=O)Nc1cccc(C)c1 (stereo not drawn) 1.33%
CCN(CC)c1ccc(/C=N/NC(=O)Nc2ccccc2)cc1 28.4%
CCN(CC)c1ccc(NC(=O)Nc2ccc(C(C)=O)cc2)cc1 10.2%
CCN(CC)c1ccc(NC(=S)NC(=O)C2CCC2)cc1 18%
CC(=O)c1cccc(NC(=O)CSC(=O)c2ccccc2)c1 7.67%
CCCCc1ccc(NC(=O)C2CCCC2)cc1 -0.66%
NC(=O)c1ccc(NC(=O)CSC(=O)c2ccccc2)cc1 8.91%
CCOC(=O)C(Cc1ccccc1)C(=O)Nc1ccc(NC(=O)C(Cc2ccccc2)C(=O)OCC)cc1 (stereo not drawn) 4.48%
COC(=O)c1cc(OC)c(OC)cc1NC(=O)CCCCCN1C(=O)CCC1=O 5.93%
COc1ccc(CCC(=O)Nc2ccc(Cn3ccnc3)cc2)cc1 6.46%
Cn1c(CCc2ccccc2)n[nH]c1=S 4.25%
C=CCOCCN(CC)CC 6.71%
CC#CCCCC(=O)Nc1ccccc1C(=O)O 6.9%
CCCn1c(SCCc2ccccc2)nc2c1c(=O)[nH]c(=O)n2C -2.73%
CCOc1ccc(NC(=O)COc2ccc(-n3cnnn3)cc2)cc1 6.31%
CCN(CC)c1ccc(/C=N/NC(=O)c2ccc(Br)o2)cc1 14.9%
COC(=O)Cc1ccc(NC(=O)c2ccc(Br)o2)cc1 18.8%
CCOC(=O)c1ccc(NC(=O)COc2ccc(-n3cnnn3)cc2)cc1 11.5%
COc1cccc(C(=O)NCCS(=O)(=O)N2CCC3(CC2)OCCO3)c1 6.03%
CC(=O)CC(=O)Nc1cccc2c1CCCC2 5.33%
COC(=O)c1cc(CNC(=O)c2ccc(O)c(Cl)c2)ccc1OC 2.78%
COC(=O)c1ccc(NCc2cc(O)ccc2O)cc1O 27%
CNS(=O)(=O)c1ccc(C(=O)NCC(=O)NCC2COc3ccccc3O2)cc1 (stereo not drawn) 3.68%
O=C(Nc1ccccc1N1CCCC1)C1CCN(S(=O)(=O)c2ccccc2)CC1 2.86%
CC(C)OCCCNC(=O)CN1C(=O)/C(=C/c2ccccc2)Sc2ccccc21 -14.8%
Cc1ccc(-c2cc(C(=O)N(C)Cc3cnn(C)c3C)c3cc(Br)ccc3n2)cc1 7.31%
O=C1C(Cl)=C(Nc2ccc(O)cc2)C(=O)c2ccccc21 27.1%
Cc1ccc(S(=O)(=O)Nc2ccc(N=Nc3ccc(O)cc3)cc2)cc1 21.7%
Cc1ccc(S(=O)(=O)/N=C2\C=C(NS(=O)(=O)c3ccccc3)C(=O)c3ccccc32)cc1 2.77%
O=C1C(O)=C(O)C(=O)c2ccccc21 -6.63%
O[C@H]1C[C@H](c2ccccc2)N(Cc2cccs2)C[C@@H]1n1cc(-c2ccc(F)cc2)nn1 7.08%
Cc1[nH]c(=O)[nH]c(=O)c1S(=O)(=O)N1CCCC(C(=O)NCc2ccco2)C1 (stereo not drawn) 4.98%
COc1cc(/C=N/Nc2nc3ccccc3s2)ccc1OC(=O)c1ccccc1F 4.55%
Oc1ccccc1C=NNc1nc2ccccc2s1 4.1%
COc1ccc(C=NNc2nc3ccccc3s2)cc1 2.73%
COc1cc(/C=N/Nc2nc3ccccc3s2)cc([N+](=O)[O-])c1O 8.67%
COc1cc(OC)cc(C(=O)Oc2ccc(/C=N/Nc3nc4ccccc4s3)cc2OC)c1 12.4%
Brc1csc(/C=N/Nc2nc3ccccc3s2)c1 8.54%
COc1ccc(OC)c(C(=O)COC(=O)c2ccc(C)o2)c1 13%
Cc1ccc2c(c1)C1CC(C)(O2)N(c2cccc(C(=O)NC3CCN(Cc4ccccc4)CC3)c2)C(=O)N1 (stereo not drawn) 3.74%
O=C(CSc1ncnc2sc3c(c12)CCCC3)NC1CCS(=O)(=O)C1 (stereo not drawn) 12.7%
CCN(CC(=O)Nc1ccc(S(=O)(=O)N2CCCC2)cc1)Cc1ccccc1 1.79%
Cc1ccc(C)c(-n2cc(CNCCc3cnccn3)c(-c3ccccc3)n2)c1 12.1%
Cc1cc(OC(C)C(=O)NCc2ccccn2)c2c(C)cc(=O)oc2c1 (stereo not drawn) 0.55%
CC(=O)Nc1cccc2ccc(O)cc12 -6.95%
CC(=O)Nc1ccc2ccc3cccc4ccc1c2c34 6.5%
